{"source": "PubChem BioAssay (NCI)", "note": "About 79,000 compounds went through this panel and 15% of them were active in at least one assay; those are over-represented in the sample as a whole. Active and inactive are the calls of the source. Rule as the data show it: active = growth inhibition above about 70%; inactive = the rest.", "data": [{"assay": "NCI Yeast Anticancer Drug Screen. Data for the cln2 rad14 strain (AID 165);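 also: 0% = growth equal to vehicle treated cultures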", "conditions": "S. cerevisiae cln2 rad14 strain, at 50.0 µM, stronger effect = higher value", "procedure,_shortened": "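Yeast strain cln2 rad14, bearing defects in cell cycle control and DNA repair, serves as the test system; values reflect growth inhibition compared with vehicle.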", "values": [{"smiles": "COc1ccc2c(c1)CCN1CCCc3ccc(OC)cc3C21", "note": "(centres undefined)", "growth inhibition": "55.1% (inactive)"}, {"smiles": "O=C1CN(/C=C(\\c2ccccc2)S(=O)Cc2ccccc2)C(=S)N1", "note": "(centres undefined)", "growth inhibition": "-7.7% (inactive)"}, {"smiles": "COC1(OC)N=C(N)C2(C#N)C(C)CC(=O)N(N(C)C)C12C#N", "note": "(centres undefined)", "growth inhibition": "-2.7% (inactive)"}, {"smiles": "COc1ccc2ccccc2c1C=O", "growth inhibition": "-16.2% (inactive)"}, {"smiles": "CC(C)NC(=O)OCc1cn2c(c1COC(=O)NC(C)C)CCC2", "growth inhibition": "22.4% (inactive)"}, {"smiles": "COC1(OC)C2(Cl)C3=CCCC=C3C1(Cl)C(Cl)=C2Cl", "growth inhibition": "29.8% (inactive)"}, {"smiles": "CS(=O)(=O)Cc1cc(-c2ccccc2)no1", "growth inhibition": "-3.4% (inactive)"}, {"smiles": "CC1=CN(c2ccccc2)S2=C1c1sc3c(c1N2c1ccc(Br)cc1)CCCC3", "note": "(centres undefined)", "growth inhibition": "14.4% (inactive)"}, {"smiles": "O=[N+]([O-])c1ccc(COP(=O)(OCc2ccc([N+](=O)[O-])cc2)OCc2ccc([N+](=O)[O-])cc2)cc1", "growth inhibition": "-46.5% (inactive)"}, {"smiles": "Cn1cnc(=O)c2n[nH]nc21", "growth inhibition": "-1.45% (inactive)"}, {"smiles": "O=c1c2ccccc2c(=O)n2n1CC=CC2", "growth inhibition": "-15.2% (inactive)"}, {"smiles": "CC(C)CCC(C)(C)COC(=O)c1ccc([N+](=O)[O-])cc1", "note": "(tested in a mixture with another compound)", "growth inhibition": "-2.25% (inactive)"}, {"smiles": "CSCCC(NC(=O)c1cnc2ccccc2n1)C(=O)O", "note": "(centres undefined)", "growth inhibition": "5.55% (inactive)"}, {"smiles": "COc1cccc(/C=C2/Sc3sc(C(C)=O)c(C)[n+]3C2=O)c1O", "growth inhibition": "-2.05% (inactive)"}, {"smiles": "CC(=O)O[C@@H]1CC[C@@]2(C)C(=O)C34C[C@@]5(C)C([C@@H](C)CCCC(C)C)CCC5(C)[C@](O)(O3)C(=O)[C@H]4C2C1(C)C", "note": "(some centres undefined)", "growth inhibition": "1.8% (inactive)"}, {"smiles": "O=[N+]([O-])/C(Cl)=C(\\NCCO)C(Cl)=C(Cl)Cl", "growth inhibition": "17.1% (inactive)"}, {"smiles": "CN(C)CCNC(=O)c1ccc2nc3c(nc2c1)C(=O)c1ccccc1-3", "growth inhibition": "36.8% (inactive)"}, {"smiles": "Ic1ccc(N=Nc2ccccc2)cc1", "growth inhibition": "-70.3% (inactive)"}, {"smiles": "CC(=O)c1cccc(C)n1", "growth inhibition": "18.2% (inactive)"}, {"smiles": "C1CCCCCc2c(-c3n[nH]c4c3CCCCCCCCCC4)n[nH]c2CCCC1", "growth inhibition": "7.9% (inactive)"}, {"smiles": "O=C(CCl)Nc1cc(Cl)c(Cl)cc1Cl", "growth inhibition": "2.75% (inactive)"}, {"smiles": "CCN(C(=O)c1ccc([N+](=O)[O-])cc1)C(c1ccccc1)P(=O)(c1ccccc1)c1ccccc1", "note": "(centres undefined)", "growth inhibition": "-37% (inactive)"}, {"smiles": "O=C1CCSC(=S)N1c1ccc(F)cc1F", "growth inhibition": "28.9% (inactive)"}, {"smiles": "O=C1OCC/C1=C1/Nc2ccccc2NC1=O", "growth inhibition": "-22.2% (inactive)"}, {"smiles": "Cc1cc2c(=O)[nH]cnc2[nH]1", "growth inhibition": "4.45% (inactive)"}, {"smiles": "O=NNc1ccc(Sc2ccccc2)cn1", "growth inhibition": "-8.55% (inactive)"}, {"smiles": "CSCC[C@H]1C(=O)N=C(N)N1C(=O)OCc1ccccc1", "growth inhibition": "-9.6% (inactive)"}, {"smiles": "CN(C)c1nc(=NCc2cccs2)ss1", "growth inhibition": "45.2% (inactive)"}, {"smiles": "CC1(C#N)N(C(=O)c2ccccc2)c2ccccc2N1C(=O)c1ccccc1", "growth inhibition": "27.2% (inactive)"}, {"smiles": "CCCOC(=O)CCCC1=NC2=CC=CC3=NC(C)=NC(=N1)N23", "growth inhibition": "-45.1% (inactive)"}, {"smiles": "C=CCc1cc(OC)c2c(c1)C(OC)CC(c1ccc(OC)c(OC)c1)O2", "note": "(centres undefined)", "growth inhibition": "12.6% (inactive)"}, {"smiles": "CC1C(O)=C(O)c2ccccc2N1O", "note": "(centres undefined)", "growth inhibition": "12.5% (inactive)"}, {"smiles": "CSCC(=O)c1ccccc1", "growth inhibition": "-6.3% (inactive)"}, {"smiles": "CC(=O)NC(Cc1c[nH]c2ccccc12)C(=O)Oc1ccc([N+](=O)[O-])cc1", "note": "(centres undefined)", "growth inhibition": "13.1% (inactive)"}, {"smiles": "Cc1cc(Cc2ccc(N)c(C)c2)ccc1N", "growth inhibition": "-52.9% (inactive)"}, {"smiles": "CC(C)C(O)C(C)(C)C(O)C#N", "note": "(centres undefined)", "growth inhibition": "-2.45% (inactive)"}, {"smiles": "CCCCC1(O)C(=O)N(c2ccccc2)N(c2ccccc2)C1=O", "growth inhibition": "13.1% (inactive)"}, {"smiles": "C[n+]1ccc(/C=C/c2c[nH]c3ccccc23)cc1", "growth inhibition": "-1.75% (inactive)"}, {"smiles": "COc1cc(/C=C2\\C=Cc3ccccc32)ccc1N(C)C", "growth inhibition": "-54.4% (inactive)"}]}, {"assay": "NCI Yeast Anticancer Drug Screen. Data for the bub3 strain (AID 167)", "conditions": "S. cerevisiae bub3 mutant strain, at 50.0 µM, stronger effect = higher value", "procedure,_shortened": "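Inhibition values come from growth of compound-treated mutant yeast normalised to vehicle-treated controls.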", "values": [{"smiles": "COc1ccc2c(c1)CCN1CCCc3ccc(OC)cc3C21", "note": "(centres undefined)", "growth inhibition": "31.4% (inactive)"}, {"smiles": "O=C1CN(/C=C(\\c2ccccc2)S(=O)Cc2ccccc2)C(=S)N1", "note": "(centres undefined)", "growth inhibition": "0% (inactive)"}, {"smiles": "COC1(OC)N=C(N)C2(C#N)C(C)CC(=O)N(N(C)C)C12C#N", "note": "(centres undefined)", "growth inhibition": "-37.4% (inactive)"}, {"smiles": "COc1ccc2ccccc2c1C=O", "growth inhibition": "5.45% (inactive)"}, {"smiles": "CC(C)NC(=O)OCc1cn2c(c1COC(=O)NC(C)C)CCC2", "growth inhibition": "14.2% (inactive)"}, {"smiles": "COC1(OC)C2(Cl)C3=CCCC=C3C1(Cl)C(Cl)=C2Cl", "growth inhibition": "15.6% (inactive)"}, {"smiles": "CS(=O)(=O)Cc1cc(-c2ccccc2)no1", "growth inhibition": "7.75% (inactive)"}, {"smiles": "CC1=CN(c2ccccc2)S2=C1c1sc3c(c1N2c1ccc(Br)cc1)CCCC3", "note": "(centres undefined)", "growth inhibition": "3.15% (inactive)"}, {"smiles": "O=[N+]([O-])c1ccc(COP(=O)(OCc2ccc([N+](=O)[O-])cc2)OCc2ccc([N+](=O)[O-])cc2)cc1", "growth inhibition": "25.3% (inactive)"}, {"smiles": "Cn1cnc(=O)c2n[nH]nc21", "growth inhibition": "-11.4% (inactive)"}, {"smiles": "O=c1c2ccccc2c(=O)n2n1CC=CC2", "growth inhibition": "-2.75% (inactive)"}, {"smiles": "CC(C)CCC(C)(C)COC(=O)c1ccc([N+](=O)[O-])cc1", "note": "(tested in a mixture with another compound)", "growth inhibition": "2.15% (inactive)"}, {"smiles": "CSCCC(NC(=O)c1cnc2ccccc2n1)C(=O)O", "note": "(centres undefined)", "growth inhibition": "14.7% (inactive)"}, {"smiles": "COc1cccc(/C=C2/Sc3sc(C(C)=O)c(C)[n+]3C2=O)c1O", "growth inhibition": "-4.55% (inactive)"}, {"smiles": "CC(=O)O[C@@H]1CC[C@@]2(C)C(=O)C34C[C@@]5(C)C([C@@H](C)CCCC(C)C)CCC5(C)[C@](O)(O3)C(=O)[C@H]4C2C1(C)C", "note": "(some centres undefined)", "growth inhibition": "-0.05% (inactive)"}, {"smiles": "O=[N+]([O-])/C(Cl)=C(\\NCCO)C(Cl)=C(Cl)Cl", "growth inhibition": "23.9% (inactive)"}, {"smiles": "CN(C)CCNC(=O)c1ccc2nc3c(nc2c1)C(=O)c1ccccc1-3", "growth inhibition": "3.6% (inactive)"}, {"smiles": "Ic1ccc(N=Nc2ccccc2)cc1", "growth inhibition": "25.3% (inactive)"}, {"smiles": "CC(=O)c1cccc(C)n1", "growth inhibition": "10.9% (inactive)"}, {"smiles": "C1CCCCCc2c(-c3n[nH]c4c3CCCCCCCCCC4)n[nH]c2CCCC1", "growth inhibition": "2.75% (inactive)"}, {"smiles": "O=C(CCl)Nc1cc(Cl)c(Cl)cc1Cl", "growth inhibition": "64.8% (inactive)"}, {"smiles": "CCN(C(=O)c1ccc([N+](=O)[O-])cc1)C(c1ccccc1)P(=O)(c1ccccc1)c1ccccc1", "note": "(centres undefined)", "growth inhibition": "2.7% (inactive)"}, {"smiles": "O=C1CCSC(=S)N1c1ccc(F)cc1F", "growth inhibition": "4.7% (inactive)"}, {"smiles": "Cc1ccc(C(=O)OCC2OC(Cl)CC2OC(=O)c2ccc(C)cc2)cc1", "note": "(centres undefined)", "growth inhibition": "2.85% (inactive)"}, {"smiles": "O=C1OCC/C1=C1/Nc2ccccc2NC1=O", "growth inhibition": "-16.4% (inactive)"}, {"smiles": "Cc1cc2c(=O)[nH]cnc2[nH]1", "growth inhibition": "13.8% (inactive)"}, {"smiles": "O=NNc1ccc(Sc2ccccc2)cn1", "growth inhibition": "-31.6% (inactive)"}, {"smiles": "CSCC[C@H]1C(=O)N=C(N)N1C(=O)OCc1ccccc1", "growth inhibition": "-2.75% (inactive)"}, {"smiles": "CN(C)c1nc(=NCc2cccs2)ss1", "growth inhibition": "60.5% (inactive)"}, {"smiles": "CC1(C#N)N(C(=O)c2ccccc2)c2ccccc2N1C(=O)c1ccccc1", "growth inhibition": "36% (inactive)"}, {"smiles": "CCCOC(=O)CCCC1=NC2=CC=CC3=NC(C)=NC(=N1)N23", "growth inhibition": "-38.1% (inactive)"}, {"smiles": "C=CCc1cc(OC)c2c(c1)C(OC)CC(c1ccc(OC)c(OC)c1)O2", "note": "(centres undefined)", "growth inhibition": "-12.7% (inactive)"}, {"smiles": "CC1C(O)=C(O)c2ccccc2N1O", "note": "(centres undefined)", "growth inhibition": "-6.25% (inactive)"}, {"smiles": "CSCC(=O)c1ccccc1", "growth inhibition": "2.15% (inactive)"}, {"smiles": "CC(=O)NC(Cc1c[nH]c2ccccc12)C(=O)Oc1ccc([N+](=O)[O-])cc1", "note": "(centres undefined)", "growth inhibition": "9.3% (inactive)"}, {"smiles": "Cc1cc(Cc2ccc(N)c(C)c2)ccc1N", "growth inhibition": "-19% (inactive)"}, {"smiles": "CC(C)C(O)C(C)(C)C(O)C#N", "note": "(centres undefined)", "growth inhibition": "0.4% (inactive)"}, {"smiles": "CCCCC1(O)C(=O)N(c2ccccc2)N(c2ccccc2)C1=O", "growth inhibition": "22.4% (inactive)"}, {"smiles": "C[n+]1ccc(/C=C/c2c[nH]c3ccccc23)cc1", "growth inhibition": "5.1% (inactive)"}, {"smiles": "COc1cc(/C=C2\\C=Cc3ccccc32)ccc1N(C)C", "growth inhibition": "3.8% (inactive)"}]}]}
